{"source": "paper PMC4336329", "about": "(PLoS ONE, 2015)", "note": "Out of some 310,000 compounds screened, about 14,000 (4.5%) showed an effect of 50% or more. The effect is printed as a negative number. The list comes from a sample in which strong results are over-represented; it also holds similar structures and randomly drawn compounds.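 Note: peak tail current of the secondary pulse compared with the same well before compound.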"}
{"molecular_target": "human ether-à-go-go-related gene (hERG) potassium channel (human, UniProt Q12809)", "sequence (Q12809 whole entry, looked up)": "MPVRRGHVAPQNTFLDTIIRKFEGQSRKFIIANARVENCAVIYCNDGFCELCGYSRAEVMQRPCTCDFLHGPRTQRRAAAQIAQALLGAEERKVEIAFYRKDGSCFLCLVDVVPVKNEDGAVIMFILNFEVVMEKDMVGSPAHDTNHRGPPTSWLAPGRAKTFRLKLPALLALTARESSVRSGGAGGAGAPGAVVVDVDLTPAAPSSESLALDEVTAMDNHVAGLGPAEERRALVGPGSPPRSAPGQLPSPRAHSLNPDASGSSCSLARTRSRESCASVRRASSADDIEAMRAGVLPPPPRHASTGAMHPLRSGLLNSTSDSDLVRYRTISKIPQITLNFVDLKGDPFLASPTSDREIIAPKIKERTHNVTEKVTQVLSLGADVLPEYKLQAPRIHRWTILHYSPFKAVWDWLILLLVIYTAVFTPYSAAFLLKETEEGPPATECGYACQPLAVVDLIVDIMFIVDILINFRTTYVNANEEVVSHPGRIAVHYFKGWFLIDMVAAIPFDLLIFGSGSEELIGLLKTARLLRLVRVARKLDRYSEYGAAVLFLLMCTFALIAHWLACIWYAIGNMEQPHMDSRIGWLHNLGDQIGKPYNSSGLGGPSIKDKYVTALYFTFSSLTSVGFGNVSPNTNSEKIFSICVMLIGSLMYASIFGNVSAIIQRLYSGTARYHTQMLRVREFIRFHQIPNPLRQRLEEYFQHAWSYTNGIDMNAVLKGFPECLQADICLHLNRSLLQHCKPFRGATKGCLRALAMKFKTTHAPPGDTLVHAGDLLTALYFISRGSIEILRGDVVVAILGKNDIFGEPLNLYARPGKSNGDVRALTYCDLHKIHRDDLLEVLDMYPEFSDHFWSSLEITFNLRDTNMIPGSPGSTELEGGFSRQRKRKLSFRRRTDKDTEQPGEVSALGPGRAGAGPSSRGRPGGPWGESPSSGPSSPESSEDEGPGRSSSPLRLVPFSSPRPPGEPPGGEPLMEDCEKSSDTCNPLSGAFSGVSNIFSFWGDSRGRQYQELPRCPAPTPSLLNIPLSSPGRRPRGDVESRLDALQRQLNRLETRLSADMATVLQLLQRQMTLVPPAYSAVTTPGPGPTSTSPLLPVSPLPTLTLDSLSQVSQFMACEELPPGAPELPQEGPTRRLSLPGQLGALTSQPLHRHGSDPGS", "experiment": "primary screen, population patch clamp on CHO cells stably expressing hERG; higher = less effect of the substance", "units": {"hERG current change (%, negative = inhibition) at 10uM": "%"}}
{"smiles": "O=C1C(C=NCc2ccncc2)=C(O)c2ccccc21", "hERG current change (%, negative = inhibition) at 10uM": -9.12}
{"smiles": "Cc1ccc(N2C(=O)C(NC(=O)c3ccccc3F)(C(F)(F)F)C3=C2CC(C)(C)CC3=O)cc1", "note": "(centres unmarked)", "hERG current change (%, negative = inhibition) at 10uM": 6.43}
{"smiles": "COc1ccc(CN(CC(=O)NCc2ccc(F)cc2)C(=O)c2ccco2)cc1", "hERG current change (%, negative = inhibition) at 10uM": -61.7}
{"smiles": "CN1CCN(C(=O)CCn2c(=O)c3cccn3c3cccnc32)CC1", "hERG current change (%, negative = inhibition) at 10uM": 8.62}
{"smiles": "Cc1ccc(SCCNC(=O)c2ccc(CN3CCOCC3)cc2)cc1", "hERG current change (%, negative = inhibition) at 10uM": -32.6}
{"smiles": "c1ccc(Cn2nnnc2CN2CCN(Cc3ccc4c(c3)OCO4)CC2)cc1", "hERG current change (%, negative = inhibition) at 10uM": -61.1}
{"smiles": "COc1ccc(NC(=O)CN(C)CC(=O)Nc2ccc(N3CCOCC3)cc2)c([N+](=O)[O-])c1", "hERG current change (%, negative = inhibition) at 10uM": -26.2}
{"smiles": "CN(C)C(C)(C)C#CC(O)(c1ccccc1)c1ccccc1", "hERG current change (%, negative = inhibition) at 10uM": -26.6}
{"smiles": "CCCCCCCSc1cc(OC)c(CCN(C)C)cc1OC.O=C(O)/C=C\\C(=O)O", "hERG current change (%, negative = inhibition) at 10uM": -64.3}
{"smiles": "CC(Cc1ccccc1Sc1ccccc1O)N(C)C.Cl", "note": "(centres unmarked)", "hERG current change (%, negative = inhibition) at 10uM": -18.9}
{"smiles": "Cl.O=C(CN1C2=NCCCN2c2ccccc21)c1ccc(Cl)cc1Cl", "hERG current change (%, negative = inhibition) at 10uM": -79.6}
{"smiles": "O=C(c1cccs1)c1ccc(-c2cccs2)s1", "hERG current change (%, negative = inhibition) at 10uM": 1.57}
{"smiles": "COc1ccc(C(=O)NCCCSC)cc1OC1CCN(C(C)C)CC1", "hERG current change (%, negative = inhibition) at 10uM": -11.8}
{"smiles": "CCNC(=O)CSc1nnc(-c2ccc(OC)cc2)n1CC(C)C", "hERG current change (%, negative = inhibition) at 10uM": -3.51}
{"smiles": "CC(O)CNc1nc2c(c(=O)n(Cc3ccc(Br)cc3)c(=O)n2C)n1C", "note": "(centres unmarked)", "hERG current change (%, negative = inhibition) at 10uM": -12.6}
{"smiles": "COc1cc2c(cc1OC)C(c1ccccc1Cl)N(C)CC2", "note": "(centres unmarked)", "hERG current change (%, negative = inhibition) at 10uM": 1.73}
{"smiles": "Cc1nc(N2CCN(C(=O)c3ccco3)CC2)c2c3c(sc2n1)CC(C)CC3", "note": "(centres unmarked)", "hERG current change (%, negative = inhibition) at 10uM": -63.9}
{"smiles": "CCn1c(=O)c(C(=O)NCCCc2ccccc2)c(O)c2ccccc21", "hERG current change (%, negative = inhibition) at 10uM": 8.18}
{"smiles": "CCOc1ccccc1N1CCN(Cc2cccc(OC)c2O)CC1", "hERG current change (%, negative = inhibition) at 10uM": -25.8}
{"smiles": "CCc1ccc(-c2cc(C(=O)N/N=C/c3ccccn3)[nH]n2)cc1", "hERG current change (%, negative = inhibition) at 10uM": -41.7}
{"smiles": "O=C(CSc1ccc([N+](=O)[O-])cn1)Nc1ccccc1N1CCOCC1", "hERG current change (%, negative = inhibition) at 10uM": -19.2}
{"smiles": "COc1ccc(N2CCN(Cc3nc(N)nc(Nc4ccccc4OC)n3)CC2)cc1", "hERG current change (%, negative = inhibition) at 10uM": -62}
{"smiles": "COCCn1c(-c2ccc(OC(F)(F)C(F)C(F)(F)F)cc2)nc2c1c(=O)[nH]c(=O)n2CC(C)C", "note": "(centres unmarked)", "hERG current change (%, negative = inhibition) at 10uM": -19.5}
{"smiles": "O=C(c1cn(-c2ccccc2)nc1-c1ccc(Cl)s1)N1CCOCC1", "hERG current change (%, negative = inhibition) at 10uM": -20.9}
{"smiles": "CC(=O)Nc1ccc(S(=O)(=O)NCCSCc2ccccc2Cl)cc1", "hERG current change (%, negative = inhibition) at 10uM": 2.92}
{"smiles": "COCc1c(C(=O)N2CCN(c3ncccn3)CC2)oc2ccccc12", "hERG current change (%, negative = inhibition) at 10uM": -7.68}
{"smiles": "C#CCOCCOCCOCCNc1nc(N2CCN(C(=O)C(Cc3ccc(O)cc3)n3cc(C(N)C(C)CC)nn3)CC2)nc(N2CCN(C(=O)C(Cc3ccc(O)cc3)n3cc(C(N)C(C)CC)nn3)CC2)n1.Cl", "note": "(centres unmarked)", "hERG current change (%, negative = inhibition) at 10uM": -13.3}
{"smiles": "CCn1c(SCC(=O)Nc2nc(C)c(C)s2)nnc1-c1ccco1", "hERG current change (%, negative = inhibition) at 10uM": -68.8}
{"smiles": "CCN(CC)c1ccc(N=Cc2c(O)n(-c3ccccc3C)c(=O)[nH]c2=O)cc1", "hERG current change (%, negative = inhibition) at 10uM": -29.2}
{"smiles": "Cc1ccc(CN2C(=O)c3ccccc3Sc3ccc(C(=O)NCCN4CCOCC4)cc32)cc1", "hERG current change (%, negative = inhibition) at 10uM": -15.2}
{"smiles": "CCOc1ccc(S(=O)(=O)N2CCOCC2)cc1NC(=O)CSCc1ccc(C)cc1", "hERG current change (%, negative = inhibition) at 10uM": -53.2}
{"smiles": "O=C(Nc1cccc(Cl)c1)c1nc[nH]c1C(=O)N1CCc2ccccc2C1", "hERG current change (%, negative = inhibition) at 10uM": -15.6}
{"smiles": "O=C(Nc1ccc(Cl)c(C(F)(F)F)c1)C(=O)N1CCCCC1", "hERG current change (%, negative = inhibition) at 10uM": -1.61}
{"smiles": "COC(=O)c1ccc(CNCC(O)COc2ccc(-c3ccccc3)cc2)cc1", "note": "(centres unmarked)", "hERG current change (%, negative = inhibition) at 10uM": 13.1}
{"smiles": "COC(=O)C1=C(C(=O)OC)[C@@H]2N(C)c3ccccc3[C@@]23C[C@@H](C(=O)OC)N(C(=O)c2cccs2)C3=N1", "hERG current change (%, negative = inhibition) at 10uM": -10.1}
{"smiles": "c1cncc(C2Nc3ccccc3-c3nc4ccccc4n32)c1", "note": "(centres unmarked)", "hERG current change (%, negative = inhibition) at 10uM": -5.58}
{"smiles": "O=C(O)CCCC(=O)Nc1ccc(Oc2cccc(C(F)(F)F)c2)nc1", "hERG current change (%, negative = inhibition) at 10uM": 19.4}
{"smiles": "NC(=O)CSc1nnc(-c2ccncc2)n1-c1ccc(Cl)cc1", "hERG current change (%, negative = inhibition) at 10uM": -21.5}
{"smiles": "COc1ccccc1CNC(=O)C1CCN(S(=O)(=O)c2ccc(-n3cnnn3)cc2)CC1", "hERG current change (%, negative = inhibition) at 10uM": -66.9}
{"smiles": "COC(=O)c1cc(C(=O)CC(C)C)c[nH]1", "hERG current change (%, negative = inhibition) at 10uM": 16.7}
{"smiles": "COc1cccc(NC(=O)CN2CCN(S(=O)(=O)c3ccc(F)cc3)CC2)c1", "hERG current change (%, negative = inhibition) at 10uM": -23.1}
{"smiles": "Cc1ccc(CNC(=O)C2CCCN2C(=O)Nc2ccccc2)cc1", "note": "(centres unmarked)", "hERG current change (%, negative = inhibition) at 10uM": -8.61}
{"smiles": "CCc1ccc(Nc2ccc(C(N)=O)cc2[N+](=O)[O-])cc1", "hERG current change (%, negative = inhibition) at 10uM": 8.56}
{"smiles": "O=C(NC1CCCCC1)c1ccc(S(=O)(=O)N2CCCCC2)cc1", "hERG current change (%, negative = inhibition) at 10uM": -6.43}
{"smiles": "COc1ccccc1-c1nnc(SC)n1C", "hERG current change (%, negative = inhibition) at 10uM": 36.9}
{"smiles": "COc1ccc(Cl)cc1Nc1nc(NCCO)nc(N2CCCCC2)n1", "hERG current change (%, negative = inhibition) at 10uM": -3.45}
{"smiles": "Cc1ccc(CN(C)C(=O)c2c(C)nn(-c3ccccc3)c2C)cc1", "hERG current change (%, negative = inhibition) at 10uM": 8.12}
